Bioassay records as filed in PubChem BioAssay.
The list is not random: actives were taken first. Their share in the collection is about 5.7%.
KB-V1 cytotox: qHTS assay for MDR1-selective chemotherapeutics: Primary screen using the drug-selected MDR subline cells KB-V1; Potency, µM (top dose mostly 46.1 µM), usual class: cytotoxic; 400,000 compounds, 3.4% hits; KB-V1 MDR cells viability, CellTiter-Glo, 72 h; AID 1347076, 2019; note: nearly all actives have a fitted effect of over 60% in size
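Cells of the MDR subline KB-V1 are plated, dosed with compound at multiple concentrations, and incubated 72 h at 37 degrees C; CellTiter-Glo is then added and luminescence read after 10 min.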
HT1080-NT tox: qHTS for induction of synthetic lethality in tumor cells producing 2HG: qHTS for the HT-1080-NT fibrosarcoma cell line; HT-1080-NT fibrosarcoma viability, CellTiter-Glo ATP luminescence, 48 h; Potency, µM (series often up to 46.1 µM), hits mostly cytotoxic; 360,000 compounds, 1.6% hits; AID 686970, 2013;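 note: NT is the 2HG producing partner of a matched IDH1 knockdown line; nearly all actives have a fitted effect of over 55% in size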
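Read-out is CellTiter-Glo luminescence after 10 minutes at room temperature, following 48 hours' compound treatment of HT-1080-NT cells (750 cells/well, RPMI, 5% FBS, 37 degrees C).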
HT1080 IDH1KD tx: qHTS for induction of synthetic lethality in tumor cells producing 2HG: qHTS for the HT-1080-IDH1KD cell line. HT-1080 IDH1 knockdown viability, ATP luminescence, 48 h. Potency, µM (doses to about 46.1 µM), actives largely listed as cytotoxic. AID 686971, 2013. 360,000 compounds, 2% hits
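Using the IDH1-knockdown HT-1080 line run in the same batch and compound series as the NT line, viability after 48 h at 37 °C was determined by CellTiter-Glo luminescence and expressed as % activity.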
KB-3-1 tox: qHTS assay for MDR1-selective chemotherapeutics: Primary screen using the parental adenocarcinoma cell KB-3-1; KB-3-1 viability, CellTiter-Glo ATP luminescence, 72 h; Potency, µM (titrated, usually from 46.1 µM), usual class: cytotoxic; 400,000 compounds, 1.4% hits; AID 1347075, 2019; note: nearly all actives have a fitted effect of over 60% in size
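Screening of KB-3-1 cells (DMEM, 10% FBS, phenol-red free) ran from lowest to highest compound concentration; after 72 h at 37 °C viability was read luminescently and curves fitted.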
A number is an active result; - = inactive; ? = inconclusive; . = not tested or not shown; [ ] = dose if it differs, or a comment. Calls come from the whole dose curve; as a rule, active = well fitted curve in the direction sought with a large enough effect; inconclusive = small, poorly fitted or top-dose-only effect, or another doubt; inactive = no such curve, though single readings can be large; an effect the other way counts as inactive or inconclusive.

SMILES | KB-V1 cytotox | HT1080-NT tox | HT1080 IDH1KD tx | KB-3-1 tox
CC(C)c1ccc(C(=O)NCCCN2CCN(CCCNC(=O)c3ccc(C(C)C)cc3)CC2)cc1 | ? | 18µM | ? | -
O=C(Cn1nc(-c2ccccc2)c2ccccc2c1=O)Nc1ccc(F)cc1 | - | - | - | -
CCOc1ccc(Br)cc1S(=O)(=O)NC1CCCC1 | 16.4µM | - | - | -
CCOC(=O)c1oc2ccc(S(=O)(=O)N3CCC(C)CC3)cc2c1C | 16.4µM | - | - | -
Cc1cc(Nc2cccc(F)c2)nc(NCc2ccccc2)n1 | 8.2µM | ? | ? | ?
COc1ccc(C(=O)n2nc(-c3ccco3)nc2NCc2cccs2)cc1 | ? | . | . | -
COc1cccc(CNCCSc2nnnn2C)c1OCc1ccc(Cl)cc1Cl | - | . | . | ?
CO/N=C/c1ccc(OC)c(Oc2nc(OC)cc(OC)n2)c1 | - | ? | ? | 18µM
OCCNc1c2ccccc2nc2ccccc12 | ? | 23µM | 23µM | ?
COc1ccc(/C=C2\SC(N)=NC2=O)cc1 | ? | - | - | -
CCOC(=O)C(C(=O)OCC)c1cc(Br)c2noc3c2c1C(=O)c1ccccc1-3 | ? | 9.2µM | 11.6µM | 5.17µM
CCOC(=O)N1CCN(c2ccccc2O)CC1 | - | - | - | -
CC(C)CN(CC(C)C)c1ccc(/C=N/n2cnnc2)cc1[N+](=O)[O-] | 20.6µM | - | - | ?
CCN(CC)CCn1c(=N)n(CCOc2ccccc2)c2ccccc21 | - | 11µM | 10µM | ?
Cc1cc(C)n(-c2nc(NCC3CCCO3)c3c4c(sc3n2)COC(C)(C)C4)n1 (configuration not stated) | ? | - | - | 16.4µM
O=C(C[n+]1ccc(Cc2ccccc2)cc1)Nc1ccc([N+](=O)[O-])cc1Cl | - | - | - | -
COc1ccc(-c2nnc(CSc3nc4ccccc4c(=O)n3CC(C)C)o2)cc1OC | 20.6µM | ? | ? | -
Cc1csc(SCC(=O)c2cc(C)n(Cc3cccs3)c2C)n1 | ? | - | ? | ?
COc1cc(CCC(=O)Nc2cccc(S(=O)(=O)N(C)C)c2)cc(OC)c1OC | 20.6µM | - | - | -
Cc1ccc(-n2nnnc2SCc2nnc(-c3ccccc3Br)o2)c(C)c1 | 10µM | - | - | -
CCn1c(CNc2ccc(OC)cc2)nnc1SCC(=O)Nc1ccc(F)cc1 | 20.6µM | - | - | -
Cc1nn(CCC(=O)NNC(=S)Nc2ccccc2)c(C)c1Br | - | ? | - | -
COc1ccc(S(=O)(=O)N2CCOCC2)cc1NC(=O)CCNC(=O)c1ccc([N+](=O)[O-])cc1 | - | -[9.24 µM] | 5.8µM | -
COC(=O)c1ccc(NC(=O)c2ccc(CN3CCOCC3)cc2)cc1 | 2.6µM | ? | ? | -
COc1cccc(N2CCN(C(=O)CN3CCSc4ccccc43)CC2)c1 | ? | . | . | -
SMILES | KB-V1 cytotox | HT1080-NT tox | HT1080 IDH1KD tx | KB-3-1 tox
Cc1ccc(-c2csc(-c3c[nH]c4ccccc34)n2)c(C)c1 | ? | ? | 18µM | ?
CCOc1cc(/C=C2\CCC/C(=C\c3cc(Cl)c(O)c(OCC)c3)C2=O)cc(Cl)c1O | ? | 7.3µM | 5.8µM | ?
COc1ccc(Cn2c(=O)c3ccccc3n3c(-c4ccc(C)cc4)nnc23)cc1 | - | . | . | -
CCOc1ccc(CCNC(=O)Cn2ccc3cc(S(=O)(=O)N4CCCCCC4)ccc32)cc1 | - | . | . | -
CCCC1S/C(=N/N=C/c2ccc(OC)cc2)N(Cc2ccccc2)C1=O (configuration not stated) | - | - | - | -
Cc1nc2ccc(NS(=O)(=O)c3ccc(F)c(F)c3F)cc2s1 | - | - | - | -
Cc1ccc(-c2cnc(N3CCC(C(N)=O)CC3)s2)cc1 | - | . | . | -
CCCCn1c(SCc2ccc(Cl)cc2)nc2c1c(=O)[nH]c(=O)n2C | ? | - | ? | -
Cc1ccccc1N1C(=O)c2cccc3c(N(C)CCO)ccc(c23)C1=O | 18µM | - | - | -
COc1ccccc1NC(=S)N/N=C/c1cccc(C)c1 | ? | - | - | 14.6µM
Cc1noc(-c2ccc(-c3noc(-c4ccc(Cl)cc4)n3)cc2)n1 | - | . | . | ?
CCCC1=NN(C(=O)C(=O)Nc2ccc(Br)cc2)C(O)(C(F)(F)F)C1 (configuration not stated) | - | 13µM | 16µM | -
CCOc1ccccc1N(CC)C(=O)Cn1ncc2c([nH]c3ccccc32)c1=O | - | . | . | ?
CCC(C(=O)Nc1cccc(C#N)c1)n1nc(-c2ccccc2)ccc1=O (configuration not stated) | ? | . | . | -
COc1cc2c(cc1OC)CN(CCC(C)c1ccc(Cl)cc1)CC2 (configuration not stated) | - | - | 14.6µM | -
Cc1csc(/C(C#N)=N/O)n1 | ? | - | - | -
O=[N+]([O-])c1ccc(Cl)c(/C=N/NC(=S)Nc2ccccc2)c1 | - | ? | 4.5µM | -
S=C(Nc1ccccc1)Nc1ccc(Cl)cn1 | - | - | - | -
CCS(=O)(=O)N1CCC2(CC1)OC(=O)C(C)=C2C(=O)NCc1ccccc1C | - | . | . | -
CCOC(=O)CSC1=NC(=O)/C(=C/c2ccc(OC)cc2)S1 | ? | ? | ? | 11.6µM
CCCOc1ccc(C2C(C(=O)c3ccc(C)o3)=C(O)C(=O)N2Cc2ccco2)cc1 (configuration not stated) | 18.4µM | - | - | -
COc1cccc(N(CC(=O)Nc2ccc3c(c2)OCO3)S(=O)(=O)c2ccccc2)c1 | 16.4µM | - | - | -
O=C(Nc1ccccc1)c1ccc(-c2ccc(Br)cc2)o1 | - | - | - | -
CCCOc1ccc(C(=O)Nc2ccc(S(=O)(=O)N3C[C@@H]4C[C@@H](C3)c3cccc(=O)n3C4)cc2)cc1 | - | 8.2µM | ? | ?
COc1cccc(CNC(=O)CN2C(=O)COc3ccc(S(=O)(=O)Nc4ccccc4)cc32)c1 | - | . | . | -
O=S(=O)(c1ccccc1)N1CCN(S(=O)(=O)c2ccccc2)c2ccccc21 | 21µM | - | - | -
CCc1ccc(-n2nc(C)c3c(C(=O)Nc4cc(C)c(Cl)cc4OC)cc(C)nc32)cc1 | - | . | . | -
